Test [1] deals with Thyroperoxidase (TPO), gene 54314. The experiment in a line: CCTE_Simmons_AUR_rTPO: CCTE's Amplex UltraRed Assay for Thyroperoxidase (TPO) Inhibition, Simmons Lab (AID 2283662).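 For AC50: potency for loss of signal meaning inhibition of peroxidase activity.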 The method, boiled down: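 Rat thyroid microsomes (5 ug protein) with 25 uM Amplex UltraRed and 300 uM H2O2 in 200 mM phosphate buffer, 30 min at 37C in dark; fluorescence 544/590 nm. Eight concentrations, 5 nM–87.5 uM final, 0.5% DMSO, triplicate biological replicates.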

Test [2] is described as follows: CCTE_Simmons_CellTiterGLO_HEK293T: Viability Assessment in CCTE's Assays for Thyroperoxidase (TPO) Inhibition, Simmons Lab (AID 2283665).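 For AC50: cells exposed to compound for 24 h before readout; actives reduce ATP signal below DMSO vehicle meaning cytotoxicity.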 In short, it runs like this:
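HEK293T cells in DMEM with 1% FBS were dosed with 8 concentrations (5 nM–87.5 uM final, 0.5% DMSO) for 24 hr at 37C; ATP content was read by CellTiter-Glo luminescence, loss-of-signal versus DMSO, three biological replicates.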

Test [3] in a line: Tanguay_ZF_120hpf_PFIN_legacy: (Legacy) Oregon State University Tanguay Lab 120 Hour Post-fertilization zebrafish Assay for Pectoral Fin Malformation (AID 2283648).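 Note: each larva judged yes or no for fin defect by brightfield with dead larvae skipped.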 In short, it runs like this: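 Dechorionated Tropical 5D wild-type zebrafish embryos, one per well, statically exposed from 6 to 120 hpf at 28C with 0.64% DMSO final. Pectoral fin malformation scored present/absent by brightfield at 120 hpf; not scored in dead embryos.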

Test [4] can be described thus: Tanguay_ZF_120hpf_CFIN_legacy: (Legacy) Oregon State University Tanguay Lab 120 Hour Post-fertilization zebrafish Assay for Caudal Fin Malformation (AID 2283649). In short, it runs like this: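 Dechorionated Tropical 5D wild-type embryos, one per well from 6 hpf, static exposure to 120 hpf at 28C in 0.64% DMSO. Caudal fin malformation scored by brightfield as present/absent; not scored in dead embryos.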

Test [5] in a line: Tanguay_ZF_120hpf_PIG_legacy: (Legacy) Oregon State University Tanguay Lab 120 Hour Post-fertilization zebrafish Assay for Pigmentation Malformation (AID 2283650). In short, it runs like this:
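Dechorionated Tropical 5D wild-type embryos, one per well from 6 hpf, statically exposed at 28C in the dark until 120 hpf, 0.64% DMSO final. Pigmentation scored present/absent by brightfield microscopy; dead embryos not scored; fitted versus DMSO.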

Test [6] is described as follows: Tanguay_ZF_120hpf_CIRC_legacy: (Legacy) Oregon State University Tanguay Lab 120 Hour Post-fertilization zebrafish Assay for Circulatory Malformation (AID 2283651). In short, it runs like this:
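Tropical 5D wild-type embryos, dechorionated with pronase at 4 hpf, were placed singly in wells at 6 hpf and exposed statically at 28C to 120 hpf (0.64% DMSO final). Circulatory malformation was scored present/absent by brightfield microscopy.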

Test [7] can be described thus: Tanguay_ZF_120hpf_SWIM_legacy: (Legacy) Oregon State University Tanguay Lab 120 Hour Post-fertilization zebrafish Assay for Swim Bladder Malformation (AID 2283654).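 Note: swim bladder malformation in each larva scored yes or no under brightfield.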 In short, it runs like this: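 Dechorionated wild-type Tropical 5D zebrafish embryos, one per well from 6 hpf, were statically exposed at 28C until 120 hpf in 0.64% DMSO. Swim bladder malformation scored as present/absent by brightfield microscopy; not scored in dead larvae.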

Test [8] in a line: Tanguay_ZF_120hpf_TRUN_legacy: (Legacy) Oregon State University Tanguay Lab 120 Hour Post-fertilization zebrafish Assay for Truncated Body (AID 2283655). In short, it runs like this:
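Dechorionated Tropical 5D wild-type embryos placed singly from 6 hpf and statically exposed to 120 hpf at 28C, final DMSO 0.64%. Truncated body scored as present/absent by brightfield; not scored in dead embryos.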

Test [9] is described as follows: Tanguay_ZF_120hpf_NC_legacy: (Legacy) Oregon State University Tanguay Lab 120 Hour Post-fertilization zebrafish Assay for Notochord and Tail Malformation (AID 2283656). In short, it runs like this:
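Dechorionated 5D zebrafish, 1/well from 6 hpf; static exposure to 120 hpf, 28C, sealed, dark; final DMSO 0.64% v/v. NC scored binary (present/absent); dead embryos not scored. Fit vs DMSO baseline, gain direction.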

A short description of test [10]: Tanguay_ZF_120hpf_TR_legacy: (Legacy) Oregon State University Tanguay Lab 120 Hour Post-fertilization zebrafish Assay for Touch Response (AID 2283667). In short, it runs like this: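 Tropical 5D wild-type zebrafish embryos statically exposed to 120 hpf at 28°C, sealed and dark-covered, 0.64% DMSO final; touch response scored as present/absent by brightfield microscopy at 120 hpf. Trimethyltin chloride 5 uM positive control; dead embryos not scored.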

Several values for one entry are separate records, joined by “and”; a condition that tells them apart may be missing. Equal values may be shown once. Inconclusive results are not listed. Some compounds were tested as several samples or in several runs, with calls that do not always agree. Activity calls are given as the source filed them. Rule for the calls: active = hit-call score of the fitted dose curve at least 0.9, where 1 is the maximum; inconclusive = response in the unintended direction; inactive = score below 0.9.

For orientation: AC50 means the midpoint of the concentration-response curve, whichever way the signal moves. Regarding `CCCCC/C=C\C=C\C(=O)OCC`, the AC50 is 38.6 µM (active) in [1] and 88.6 µM (active) in [2].
For the compound `CC(=O)OC/C=C(C)/C=C/C=C(C)/C=C/C1=C(C)CCCC1(C)C`, the AC50 in test [1] is 50.9 µM (active). In addition, the call in [2] was inactive.
As for `CCCCCCOc1ccc(O)cc1`, the values for the AC50 in [1] and in [2] were 8.69 µM (active) and 66.1 µM (active), respectively.
Regarding `CCCCCCCCCCCCOCCOS(=O)(=O)O`, the figures for the AC50 in test [1] and in [2] were 50.8 µM (active) and 78.3 µM (active), respectively.
As for `CCCCOCCOCCO`, the compound was classed as inactive in [3], in [4], in [5], in test [6], in test [7] and in [8]. Moreover, the call in [9] and in test [10] was inactive.
For `Cc1cccc(O)c1`, the AC50 in test [1] was 19.6 µM (active). Besides, the result in test [2] was inactive.
In the same order, the values of `COc1ccccc1O` are 21.7 µM (active) and “inactive”.
With `O=C(O)CS`, the call in [1] and in test [2] was inactive.
As for `CCCc1ccc(N)cc1`, the AC50 in [1] is 0.0301 µM (active). Moreover, the call in [2] was inactive.
Turning to `CN1CCc2cccc3c2[C@H]1Cc1ccc(O)c(O)c1-3`, the figures for the AC50 in test [1] and in [2] were 0.522 µM (active) and 14.4 µM (active), respectively.
Turning to `CN(C)C(=O)Nc1ccccc1`, the AC50 in [1] was 43.8 µM (active).
Turning to `C=C(C)C(N)=O`, the result in test [3], in test [4], in [5], in test [6], in test [7] and in test [8] was inactive. In addition, the result in test [9] and in [10] was inactive.
Consider `O=Cc1ccccc1O`, for which the call in test [1] was inactive.
Turning to `O=c1cc[nH]cc1`, the compound was classed as inactive in test [1].
Regarding `CCCCCCCCCCCCS`, the AC50 in [1] is 7.49 µM (active); in test [2], 83.5 µM (active).
For the compound `CCC(C)(C)C1CCC(=O)CC1`, the AC50 in test [1] was 39.3 µM (active). Further, the result in test [2] was inactive.
`C[C@]12CC[C@@H]3c4ccc(O)cc4CC[C@H]3[C@@H]1CC[C@@H]2O`: the compound was classed as inactive in [4], in test [5], in test [6], in test [7], in test [8] and in test [9]. The call in test [2] and in [10] was inactive. The AC50 in test [1] was 4.86 µM (active).
For the compound `CCCc1ccc(O)cc1`, the compound was called inactive in [1]. The AC50 in test [2] is 87.9 µM (active).
As for `CC1=CCC(=C(C)C)CC1`, the compound was classed as inactive in [1].
On to `[O-]/[N+](=N\O)c1ccccc1`, for which the outcome in [1] and in test [2] was inactive.
On to `O=C(c1ccc(OCCN2CCCCC2)cc1)c1c(-c2ccc(O)cc2)sc2cc(O)ccc12`, for which the result in test [3], in [4], in [6], in [8], in test [9] and in test [1] was inactive. Moreover, the AC50 in [2] was 20 µM (active).
Take `O=C(O)C1=NN(c2ccc(S(=O)(=O)O)cc2)C(=O)C1`: the AC50 in test [1] was 36.4 µM (active).
Take `CC/C(=C(\c1ccccc1)c1ccc(OCCN(C)C)cc1)c1ccccc1`: the result in [3], in [4], in [5], in test [6], in [7] and in [8] was inactive. Besides, the result in test [9], in test [1] and in test [10] was inactive. Further, the concentration at half-maximal activity (AC50) was 24.2 µM (active) in test [1]; 8.72 µM (active) and 6.64 µM (active) in [2].
As to `O=c1cc(-c2ccc(O)cc2)oc2cc(O)cc(O)c12`, the AC50 in [1] is 4.81 µM (active). Moreover, the compound was classed as inactive in [2].
Take `COC(=O)c1ccc(C(=O)OC)cc1`: the compound was classed as inactive in [3], in [4], in test [6], in test [8] and in test [9]. The AC50 in [7] was 12.3 µM (active).
In the case of `CCCCCCCCOC(=O)c1ccc(O)cc1`, the AC50 in test [1] was 52.8 µM (active); in [2], 24.4 µM (active).
Consider `O=C1OC2(c3ccc(O)cc3Oc3cc(O)ccc32)c2ccccc21`, for which, in test [1], the AC50 is 10.2 µM (active). Also, the compound was classed as inactive in test [2].
Consider `CC(C)(C)c1cccc(O)c1`, for which the AC50 in test [1] was 18.9 µM (active). The compound was classed as inactive in test [2].
Take `NC(N)=S`: the half-maximal activity concentration (AC50) in test [1] was 19.1 µM (active) and 12.3 µM (active). Besides, the call in [2] was inactive.
In the case of `c1ccc2scnc2c1`, in [1], the AC50 was 56 µM (active) and 16.7 µM (active). In [2], the compound was classed as inactive.
On to `CC(=O)Nc1cc(S(=O)(=O)O)cc2cc(S(=O)(=O)O)c(N=Nc3ccccc3)c(O)c12`, for which the AC50 in [1] is 40.8 µM (active); in [2], 17.3 µM (active).
Take `CCc1cccc(O)c1`: the AC50 in test [1] is 16.6 µM (active). Further, the result in test [2] was inactive.
Turning to `C#C[C@]1(O)CC[C@H]2[C@@H]3CCc4cc(O)ccc4[C@H]3CC[C@@]21C`, the outcome in [3], in [4], in test [5], in test [6], in test [7] and in [8] was inactive. Further, the compound was called inactive in test [9] and in [10]. Also, the AC50 in [1] is 9.38 µM (active); in test [2], 37.5 µM (active).

The record behind these values is PubChem BioAssay (EPA / NIEHS).
